Compounds with a hit are over-represented: about 8% of the library has one in this group of screens.
HCMV inh = human cytomegalovirus inhibition | HFF cells, HCMV-luciferase reporter, 72 h; active compounds read low | activity change, negative = inhibition, % at 57.5 µM | 410,000 tested, 4.5% active | AID 1259415; in the data active means activity change below about -60%; inconclusive means no clear call, values can overlap the other calls; inactive means above about -39%; further: on the % scale 0 is the no-effect control and ±100 the full control effect
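Screen run at 2 compound doses on HFFs infected with reporter HCMV, MOI 1 PFU/cell. Luciferase activity from cell lysates at 72 h post infection gave inhibition relative to buffer-only and Salinomycin wells.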
MARV entry inh = inhibitors of Marburg virus binding or cell entry; Marburg virus pseudotyped entry inhibition, cell reporter; Potency, µM (top dose mostly 37.8 µM), inactives show at the top dose activity change, negative = inhibition, most hits filed as inhibitors; 300,000 tested, 1.8% active; calls by dose curve; tested in HEK293 cells; further: potency means the concentration at half of the fitted maximal effect; on the % scale 0 is the no-effect control and ±100 the full control effect
LASV entry inh = inhibitors of Lassa virus binding or cell entry. Potency, µM (series often up to 37.9 µM), without a hit: at the highest dose activity change, negative = inhibition, usual class: inhibitors. 300,000 tested, 1.2% active. Lassa virus pseudotype entry inhibition, cell reporter; calls by dose curve; tested in HEK293 cells; further: potency means the concentration at half of the fitted maximal effect; on the % scale 0 is the no-effect control and ±100 the full control effect; nearly all actives have a fitted effect of over 50% in size
FMDV antiviral = antivirals against foot and mouth disease virus | FMDV antiviral cell-based qHTS | Potency, µM (doses to about 57.9 µM), for inactives: at the highest dose activity change, negative = inhibition, hits mostly inhibitors | 410,000 tested, 1.2% active | AID 1159524; calls by dose curve; tested in HEK293T cells; further: read-out not given here; potency means the concentration at half of the fitted maximal effect; on the % scale 0 is the no-effect control and ±100 the full control effect; nearly all actives have a fitted effect of over 45% in size
HCV inhibitor = HCV inhibition | AID 651820 | Potency, µM (highest dose often 41.8 µM), without a hit: top-dose activity change, negative = inhibition, hits mostly inhibitors | 340,000 tested, 3.4% active | Huh7.5.1 HCVcc-Cre infection, luciferase reporter, 44 h; active means well fitted inhibition curve with a large enough effect; inconclusive means small, poorly fitted or top-dose-only effect, or another doubt; inactive means no such curve, though single readings can be large or run the other way; further: potency means the concentration at half of the fitted maximal effect; on the % scale 0 is the no-effect control and ±100 the full control effect
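Cells seeded at 1,000/well and cultured 4 h, then compounds added followed by HCVcc-Cre virus (~0.5 moi). After 44 h further culture, luciferase substrate was added, plates held 15 min at room temperature, and luminescence read for 15 sec.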
SARS PLP yeast = blocks SARS-CoV papain-like protease in a yeast assay. AID 485353. 330,000 tested, 0.19% active. Potency, µM (doses to about 32.9 µM), for the others: at the top dose activity, positive = growth rescue, hits mostly activators. S. cerevisiae expressing SARS-CoV PLpro, growth rescue; calls by dose curve; further: potency means the concentration at half of the fitted maximal effect; 0% is about no effect; nearly all actives have a fitted effect of over 55% in size
An asterisk follows results filed as active; ? = inconclusive; . = no result given; [ ] = another dose, or the depositor's remark.

SMILES	HCMV inh	MARV entry inh	LASV entry inh	FMDV antiviral	HCV inhibitor	SARS PLP yeast
O=[N+]([O-])c1c(NCCCO)cc(Sc2ccc(Cl)cc2)c2nonc12	-18.0	11.2µM*	?	25.1µM*	?	11.9%
CC(=O)Nc1sc2c(c1C(c1ccccc1)N1CCOCC1)CCCC2 (stereo unspecified)	-28.3	7.2%	19.6%	?	35.8%	-0.8%
Cc1cccc(NS(=O)(=O)c2ccc(OCC(=O)N3CCCC3)cc2)c1	-15.2	-7.8%	-16.0%	27.0%	-19.1%	-0.7%
CN1CCc2nc(SCc3ccccc3Br)c(C#N)cc2C1	-20.2	-7.9%	-12.9%	-2.3%	7.94µM*	-0.2%
O=C(CCc1nc(-c2ccccc2F)no1)Nc1ccc(Oc2ccccc2)cc1	-63.7*	-12.5%[46.1 µM]	?	?	?	5.5%
CCC(=O)Nc1nc2ccccc2n1Cc1ccccc1Cl	?	.	.	-19.9%	?	4.3%
Cc1c(C(=O)Nc2cc(F)cc(F)c2)cnn1-c1ccccc1	42.8	.	.	44.2%	11.2µM*	0.7%
O=C(NC1CCCCC1)c1nccnc1-c1ccc(C(F)(F)F)cc1	33.3	.	.	.	.	.
Cc1ccc(NC(=O)C(=O)NCCc2csc3nc(-c4ccccc4C)nn23)cc1Cl	17.3	.	18.3%[46.1 µM]	-6.5%	.	.
O=C(/C=C/c1ccccc1)c1ccccc1	-17.5	-3.7%	0.2%	?	10µM*	-3.4%
Cc1ccc(OCCCCCN2CCOCC2)cc1	8.5	13.9%	-4.2%	28.2%	15.2%	1.5%
CCOc1ccccc1-c1nc(-c2ccc(NC(=O)Cc3ccccc3OC)cc2)no1	23.4	-23.2%	7.9%	4.0%	?	6.6%
CC1CCc2c(sc3ncnc(N4CCOCC4)c23)C1 (stereo unspecified)	-65.4*	-20.6%	10.3%	-27.6%	-25.7%	.
C/C(CCc1ccc2c(c1)OCO2)=N\NC(=S)NC(C)C	-35.6	.	.	0.0%	-7.1%	19.2%
CCCNC(=O)c1cc2c3ccccc3n(C)c2s1	76.4	-21.9%	?	3.6%	?	-18.9%
Cc1cc(OCCn2c(C3CC(=O)N(Cc4ccc(F)cc4)C3)nc3ccccc32)ccc1Cl (stereo unspecified)	-17.0	7.3%[46.1 µM]	-1.5%[46.1 µM]	?	.	.
COc1cc(NC(=O)C2CCCCC2)c2ncccc2c1	23.8	-7.3%	3.1%	-6.4%	10µM*	-11.6%
N/C(=N\O)c1cn(Cc2ccccc2Cl)c2ccccc12	-70.7*	?	-16.2%	?	-19.4%	2.3%
Cc1cc(CSc2ccccc2)ccc1NC(=O)c1ccc(Cl)c([N+](=O)[O-])c1	?	25.5%[46.1 µM]	-3.3%	-26.7%	7.94µM*	0.3%
CC(C)c1ccc(OCCCCN2CCCCC2)cc1	-27.3	11.2µM*	18.0%	-9.5%	?	-1.5%
CCn1c(NCc2cc(Cl)ccc2O)nc2ccccc21	0.0	.	.	-23.6%	31.6µM*	-0.8%
COc1ccc(-c2noc(CCCC(=O)NC3CCCC3)n2)cc1	-80.4*	?	?	?	12.6µM*	-0.3%
COC(=O)c1cc2occc2n1CC(=O)Nc1cccc(SC)c1	0.2	-18.0%[46.1 µM]	.	-7.3%	.	.
CC(C)OP(=O)(OC(C)C)C(O)c1ccc(N(C)C)cc1 (stereo unspecified)	-3.7	-11.9%	17.4%	3.0%	5.7%	-0.3%
CCC(O)CNC(=O)c1cnn(-c2ncc3c(n2)-c2ccc(OC)cc2CC3)c1C1CC1 (stereo unspecified)	.	.	.	40.8%	.	.
SMILES	HCMV inh	MARV entry inh	LASV entry inh	FMDV antiviral	HCV inhibitor	SARS PLP yeast
CC(C)c1ccc(C(C(=O)NC2CCCCC2)N(C(=O)c2csnn2)C2CC2)cc1 (stereo unspecified)	-27.4	6.31µM*	-1.3%[46.1 µM]	5.8%	21.5%	4.3%
COc1ccc(CNC(=O)C(Cc2ccccc2)NS(=O)(=O)c2ccc3c(c2)CCN3C(C)=O)cc1 (stereo unspecified)	-12.9	?	-11.5%[46.1 µM]	19.3%	.	.
CCn1nc(C)c(CN2Cc3ccccc3OC(c3ccccc3OC)C2)c1C (stereo unspecified)	.	.	.	0.3%	.	.
Fc1ccccc1Nc1nc(NCc2ccco2)nc(N2CCOCC2)n1	16.4	?	0.0%	-20.1%	35.5µM*	-2.5%
O=C(/C=C/c1ccccc1)c1cc(Br)ccc(=O)c1O	-106.6*	20µM*	?	?	?	22.4µM*
CC(C(=O)O)C1CCC2C3CC=C4CC(O)CC[C@@]4(C)C3CC[C@]12C (stereo partly specified)	.	.	.	-7.4%	.	.
CCCCCCCn1c(NC(=O)CC)nc2ccccc21	-83.9*	?	-26.9%	-28.7%	-35.1%	1.5%
Cc1cc(NC(=O)C(C)SCC(=O)Nc2nnc(CC(C)C)s2)no1 (stereo unspecified)	9.3	9.6%	16.1%	9.4%	5.2%	1.4%
O=Cc1cn(Cc2ccccc2F)c2ccccc12	-91.5*	?	?	-7.8%	15.2%	5.0%
C[n+]1ccc(-c2ccccc2)c2ccccc21	-86.7*	.	.	?	?	0.2%
O=Cc1cn(Cc2c(F)cccc2Cl)c2ccccc12	-14.4	.	.	?	10.3%	-0.6%
COc1ccc(/C=C\C(=O)Nc2ccccc2C(=O)O)cc1OC	.	?	.	20µM*	.	.
COc1ccccc1CN1CCCCC1c1cccnc1 (stereo unspecified)	-86.3*	33.7%	-6.0%	8.0%	-7.4%	-3.7%
O=C(CCCn1c(=O)c2cccn2c2ccccc21)NCc1ccccc1Br	7.8	.	19.1%[46.1 µM]	-20.5%	.	.
CCC(=O)Nc1nc2ccccc2n1Cc1ccc(Cl)cc1	-76.2*	11.6µM*	?	?	?	-2.0%
Cc1ccc(C)c(NC(=O)C(=O)NCCc2csc3nc(-c4ccccc4C)nn23)c1	-68.4*	.	11.4%[46.1 µM]	22.4µM*	.	.
COc1cc(-c2cc(C)c3c(OC)ccc(OC)c3n2)cc2c1OCCN(C(=O)Cn1nc(C)cc1C)C2	.	.	.	-0.5%	.	.
CC1=C(C(=O)N2CCOCC2)CC(CC(=O)NC2CCCC2)C(=O)N1Cc1ccc(F)cc1 (stereo unspecified)	-15.6	.	.	?	.	.
O=C1c2ccccc2OC2(C=Cc3ccccc3O2)N1Cc1ccccc1 (stereo unspecified)	-5.3	?	-12.1%	-15.7%	?	-7.9%

Screening data: PubChem, National Center for Advancing Translational Sciences (NCATS)
